The values that follow come from PubChem BioAssay.

Each structure is given as a SMILES string.

The assay is described as follows: viability loss of caspase-8 NB7 cells with TRAIL – with/without TRAIL, luminescence panel, confirmation (AID 651596). The settings on record: NB7 neuroblastoma + caspase-8, without TRAIL, NB7 Caspase-8, without TRAIL, mean of runs, at 10 µM.
For the compound `NC(=O)c1c(NC(=O)c2cc3ccccc3o2)sc2c1CCC2`, the activity amounted to 42.8%.

With `CN(C(=S)NC(=O)c1ccc(Cl)cc1)C1CCCCC1`, the activity is 60%.

Regarding `Nc1c(-c2ccccc2)cnn1-c1ccccc1`, the activity is 40.4%.

Take `O=C(COC(=O)c1n[nH]c2ccccc12)NC(=O)NC12CC3CC(CC(C3)C1)C2`: the activity worked out at 57%.

In the case of `Cc1cccc(/C=C/c2nc3ccccc3c(=O)[nH]2)c1`, the activity is 65%.

On to `CCc1cc2c(=O)[nH]c(-c3ccccn3)nc2s1`, for which the activity was 41%.
